Measured values published in the supplement of paper PMC9334596.
Values joined by “and” are separate entries in the source; they are usually repeats but may differ in a detail not shown here. Equal values may be shown once. The full ranking holds about 5,300 compounds; the median of “PER2::LUC luminescence relative to vehicle control” is about 0.96, and the highest 2% start at about 1.3. The full list was thinned out, with the highest values kept by preference.

System: mPer2Luc MEF
Assay: PER2::LUC luminescence relative to vehicle control (fold of vehicle); higher = higher PER2::LUC reporter signal
Conditions: 10 µM
How it was run: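 Mouse embryonic fibroblasts carrying the mPer2Luc reporter were seeded at ~3000 cells per well in 384-well plates, 48 h before compounds from commercial libraries were added at 10 μM. Cells were grown in DMEM with 10% FBS at 37 °C and 5% CO2. Luminescence was read with the ONE-Glo luciferase assay system 24 h and 30 h after treatment, followed by an alamarBlue viability assay. The value is PER2::LUC luminescence as fold of vehicle control.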

| SMILES | PER2::LUC luminescence (time after treatment 24 h) | PER2::LUC luminescence (time after treatment 30 h) |
| --- | --- | --- |
| COc1cccc(/C=N/N(C(=O)C(F)(F)F)c2ccc(C)cc2C)c1 | 0.818 | 0.768 |
| CC1(C)C2CCC1(C(=O)O)C(=O)C2 (stereo not drawn) | 0.998 | 0.954 |
| CC(C)Oc1ccc2c(=O)c(-c3ccccc3)coc2c1 | 1.9 | 1.92 |
| CCOC(=O)c1ccc(N(C)c2csc(-c3ccccc3)n2)cc1 | 1.19 | 1.58 |
| Nc1ccc(S(=O)(=O)NCCc2ccccc2)cc1 | 1.03 | 1 |
| O=Nc1c(O)[nH]c2c(Cl)c(Cl)ccc12 | 1.05 | 1.07 |
| CCc1c(C(=O)NNC(=O)[C@H](O)c2cc(F)cc(F)c2)ccc(O)c1C | 1 | 0.957 |
| N#Cc1ccc(C(c2ccc(C#N)cc2)n2cncn2)cc1 | 0.794 | 1.11 |
| CC(C)CC[C@@H](O)[C@](C)(O)[C@H]1CC[C@@]2(O)C3=CC(=O)[C@]4(O)C[C@@H](O)[C@@H](O)C[C@]4(C)[C@H]3[C@H](O)C[C@]12C | 1.22 | 1.26 |
| O[C@@](Cc1ncc(CC2(C(F)(F)F)CC2)[nH]1)(c1ccc(-n2cccn2)cc1)C(F)(F)F | 0.966 | 0.921 |
| CNCc1ccc(C)c(NC(=O)c2ccc(Nc3nc(-c4ccccc4)c4ccccc4n3)cc2)c1 | 0.439 | 0.475 |
| CC(C)c1ccc2oc3nc(N)c(C(=O)O)cc3c(=O)c2c1 | 1.07 | 1.49 |
| O=c1c(O)c(-c2cc(O)c(O)c(O)c2)oc2cc(O)cc(O)c12 | 1.22 | 1.34 |
| Cc1ccc(C(=O)Nc2ccc(S(=O)(=O)O)c3cc(S(=O)(=O)O)cc(S(=O)(=O)O)c23)cc1NC(=O)c1cccc(NC(=O)Nc2cccc(C(=O)Nc3cc(C(=O)Nc4ccc(S(=O)(=O)O)c5cc(S(=O)(=O)O)cc(S(=O)(=O)O)c45)ccc3C)c2)c1 | 0.964 and 0.875 | 0.981 and 0.97 |
| CSc1ccccc1NC(C)=O | 0.972 | 0.93 |
| O[C@H]1CCN2Cc3ccccc3N=C12 | 0.987 | 0.932 |
| CN1CCc2ccccc2Cc2[nH]c3ccccc3c2CC1 | 1.11 | 0.824 |
| CC(C)=CCC[C@@H](C)[C@H]1CC[C@@]2(C)C3=C(CC[C@]12C)[C@@]1(C)CC[C@H](O)C(C)(C)[C@@H]1CC3 | 1.06 | 0.995 |
| O=c1cc(-c2ccccc2)oc2cc(O)cc(O)c12 | 1.55 and 1.53 | 2.06 and 1.73 |
| COc1ccc(-c2coc3cc(O)ccc3c2=O)c(OC)c1 | 1.02 | 1.05 |

| SMILES | PER2::LUC luminescence (time after treatment 24 h) | PER2::LUC luminescence (time after treatment 30 h) |
| --- | --- | --- |
| O=C(O)CC1CCC(c2ccc(-c3ccc4nc(C(=O)NCc5ccc(OC(F)(F)F)cc5)cn4c3)cc2)CC1 (stereo not drawn) | 1 | 1.1 |
| COc1cc(C)c(/C=C/C(C)=C/C=C/C(C)=C/C(=O)O)c(C)c1C | 1.82 | 2.04 |
| CN(C)Cc1nc(-c2cn(C)c3ccccc23)no1 | 0.847 | 0.949 |
| O=C(NCCN1CCOCC1)c1ccc(Cl)cc1 | 1.09 and 1.08 | 0.965 and 1.2 |
| NC(=O)c1ccc2nc(-c3ccc(Oc4ccc(Cl)cc4)cc3)[nH]c2c1 | 1.29 | 1.16 |
| CC(C)(C)OC(=O)N1CCC(OCc2nc(-c3ccncc3)no2)CC1 | 0.986 | 0.843 |
| CCCCOC(=O)OCCCC | 1 | 1.02 |
| COc1cccc(NC(=O)/C=C/c2ccc(Cl)cc2)c1 | 1.39 | 1 |
| CC(C)c1c2cc(-c3ccnc(NC4CCC(NC5CCOCC5)CC4)n3)ccc2nn1C (stereo not drawn) | 0.008 | 0.002 |
| CCCCC(CC)COC(=O)C(C#N)=C(c1ccccc1)c1ccccc1 (stereo not drawn) | 1.01 and 1.15 | 1.08 and 1.14 |
| NC(N)=NCCC[C@H](NC(=O)[C@@H](N)Cc1ccc(O)cc1)C(=O)O | 1.04 | 0.909 |
| COc1ccc(-c2cc(=O)c3c(OC(C)=O)cc(OC(C)=O)cc3o2)cc1 | 1.25 | 1.3 |
| CC1(C)CCC(C)(C)c2cc(NC(=O)c3ccc(C(=O)O)cc3)ccc21 | 1.77 | 1.63 |
| COc1c(O)c2c(=O)cc(OC)c3c4c(OC)cc(=O)c5c(O)c(OC)c6c(c(c1CC(C)=C6C(C)=O)c23)c54 | 0.779 | 0.948 |
| CC1=CC(=O)C(C(C)C)=C/C1=N/OC(=O)c1ccccc1C | 1.11 | 0.994 |
| CCCN(CCc1cccs1)C1CCc2c(O)cccc2C1 (racemic) | 0.965 | 0.906 |
| COc1cc(Nc2nc3c(s2)CCCC3c2ccc(F)cc2)ccc1-n1cnc(C)c1 (stereo not drawn) | 1.05 | 1.02 |
| NC(=O)c1ccccc1Nc1ccnc(Nc2cccc(O)c2)n1 | 0.392 | 0.446 |
| O=C(O)[C@@]1(CCCCCCOc2ccc(Cl)cc2)CO1 | 0.936 | 1.01 |
